# According to PubChem BioAssay:
# “And” between values parts separate entries of the source, which are not always exact repeats. Equal values may be shown once. Results filed as inconclusive are left out. For part of these data: Measured potencies and affinities stand elsewhere. The source made the active and inactive calls. Unless noted, the rule behind the calls is not given here.
# Tests used:
# [1] = hESC survival regulators, cell-based (AID 493140); conditions: human embryonic stem cell survival screen; stronger effect = higher value;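 note: cells exposed to compounds for four days before counting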
# [2] = liver-stage malaria parasite growth inhibition, primary screen, cell-based, HepG2, luciferase luminescence, HepG2 viability (AID 624349; in the data active = parasite load remaining mostly below about 12%, no sharp cut-off; inactive = mostly above about 10%;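 note: 100% = mean of DMSO negative control wells on the same plate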); conditions: P. berghei liver stage in HepG2, luciferase luminescence, concentration not given here; parasite load remaining: stronger effect = lower value; viability: measured here: HepG2 viability without parasites
# [3] = Cy5 fluorescence interference with SSB-bound oligo, artefact control for HCV NS3 helicase inhibitor project, biochemical, NIH Clinical Collection, E. coli SSB (AID 743268)
# [4] = test system: Hepatitis C virus NS3 helicase; assay: HCV NS3 helicase inhibitors, primary screen, biochemical, fluorescence polarization, NIH Clinical Collection (AID 743270); conditions: NS3 helicase binding to Cy5-dT15 DNA, stronger effect = higher value, concentration not given here
# [5] = molecular target: Single-stranded DNA-binding protein (Escherichia coli (strain K12)) (UniProt P0AGE0); assay: E. coli SSB displacement from DNA, counter-screen for HCV NS3 helicase inhibitor project, biochemical, fluorescence polarization, NIH Clinical Collection (AID 743271; in the data active = inhibition above about 28%); conditions: stronger effect = higher value, concentration not given here
# [6] = fluorescence interference in NS3h assay format, artefact control for HCV NS3 helicase inhibitor project, biochemical, NIH Clinical Collection (AID 743272); conditions: fluorescence interference counterscreen, stronger effect = lower value;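 note: HCV NS3 helicase with a Cy5 labelled single stranded DNA probe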
# [7] = sensitizers of A549 cells to miR-34 induction, primary screen, imaging, A549 dox-inducible miR-34, nuclei and caspase counts (AID 1347080;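 active = compounds whose cell count with miR-34 switched on is under 0.7 times the count with it off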); conditions: A549 miR-34 inducible, Hoechst nuclei count, 48 h
# [8] = survival rescue of mitochondrial mutant cells in low glucose, primary screen, MELAS cybrids, Rieske KO mouse fibroblasts, CellTiter-Glo (AID 1508586;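 active = mean z-score across replicates of 1.96 or higher in either the MELAS or the Rieske mutant cell line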;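 note: z relative to plate mean and SD of compound and empty wells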)
# [9] = kinase inhibitors against Plasmodium liver-stage infection, cell-based, known kinase inhibitor set, luminescence, hepatoma host viability (AID 624392); conditions: Plasmodium liver stage in hepatoma cells, luciferase luminescence, concentration not given here; liver cell % of control: measured here: host liver cell viability; parasite % of control: stronger effect = lower value;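 note: infected cells incubated roughly two days before readout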
# [10] = polyglutamine-triggered caspase-3 activation inhibitors, cell-based (AID 1583); conditions: polyglutamine-induced caspase-3 activation, cell assay; stronger effect = higher value;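 tested at 10 µM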
# [11] = suppressors of polyQ aggregation in yeast, 75Q-TubU reporter (AID 1593); conditions: Yeast 75Q polyglutamine aggregation reporter
# [12] = rescue of polyQ-huntingtin neuronal dysfunction in worms, whole organism, C. elegans mechanosensory neurons, N-terminal huntingtin (AID 1599); conditions: touch response, stronger effect = higher value
# [13] = inhibitors of mitochondrial cytochrome c release, biochemical, purified mitochondria (AID 1603); conditions: stronger effect = lower value;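 note: mouse liver mitochondria challenged with calcium chloride; signal normalized to the plate average as 100%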
# [14] = inhibitors of polyQ protein aggregation (AID 1604); conditions: polyglutamine-induced protein aggregation inhibition assay; stronger effect = higher value; tested at 2.5 µM
# [15] = protection against mutant huntingtin cytotoxicity, PC12 cells, LDH release (AID 1610); conditions: PC12 mutant huntingtin toxicity, final LDH at 4 uM, stronger effect = lower value
# [16] = enhancers of glutamate uptake in motor neurons, MN-1 cell line (AID 1612); conditions: MN-1 motor neuron cells, stronger effect = higher value;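 note: tested at 1 µM final; 0% = mean of DMSO vehicle wells on each plate; positive means more glutamate uptake than control and negative means less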
# [17] = suppressors of polyglutamine aggregation in yeast, 75Q-TubH (AID 1616); conditions: S. cerevisiae 75Q-TubH polyglutamine aggregation suppression; stronger effect = higher value
# [18] = test system: Hepatitis C virus NS3 helicase; assay: HCV NS3 helicase inhibitors, primary screen, biochemical, fluorescence polarization, LOPAC1280 library (AID 687035; in the data active = inhibition above about 37%); conditions: Purified HCV NS3 helicase, Cy5-dT15 ssDNA binding fluorescence polarization; stronger effect = higher value; concentration not given here
# [19] = Cy5 fluorescence quenching or enhancement artefacts, artefact control for HCV NS3 helicase inhibitor project, biochemical, LOPAC1280 (AID 687037); conditions: Cy5-DNA-NS3h complex fluorescence interference counterscreen
# [20] = molecular target: NAD(+) hydrolase SARM1 (Homo sapiens) (UniProt Q6SZW1); assay: SARM1 TIR NADase inhibitors, cell lysate, NAD-Glo luminescence (AID 1508614;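 active = compound whose remaining NAD level is above about 45 nM, limit read from the data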;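 note: higher remaining NAD means stronger inhibition of SARM1 NADase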); conditions: SAM-TIR HEK293T lysate NADase, at 1 µM, stronger effect = higher value
# [21] = reducers of polyQ inclusions in PC12 cells, cell-based, NGF-treated PC12, GFPQ80 (AID 1614); conditions: PC12 NGF-treated GFP-polyQ80 inclusion reduction;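 note: lower means fewer inclusions and 0 means no inclusions at all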
# [22] = molecular target: Mitogen-activated protein kinase 7 (Homo sapiens) (UniProt Q13164); assay: ERK5 transactivation activators in reporter cells, primary screen, cell-based, HTS (AID 1508626;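 active = luciferase signal above three times the same-plate solvent-only control wells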;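 note: luciferase driven by Gal4-ERK5 fusion binding five Gal4 sites before minimal TATA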); conditions: HeLa Gal4-ERK5 transactivation, 18 h, at 5 µM, stronger effect = higher value
# [23] = stronger effect = lower value, cell number ratio, induced over uninduced
# [24] = measured here: relative caspase fold change +Dox/-Dox
# [25] = measured here: total cells with miR-34 induction, stronger effect = lower value
# [26] = measured here: total cells without miR-34 induction
# [27] = MELAS cybrid survival, CellTiter-Glo 48 h, stronger effect = higher value
# [28] = Rieske KO mouse fibroblast survival, CellTiter-Glo 72 h
# NAD(+) hydrolase SARM1 (Homo sapiens), sequence (Q6SZW1 whole entry, looked up): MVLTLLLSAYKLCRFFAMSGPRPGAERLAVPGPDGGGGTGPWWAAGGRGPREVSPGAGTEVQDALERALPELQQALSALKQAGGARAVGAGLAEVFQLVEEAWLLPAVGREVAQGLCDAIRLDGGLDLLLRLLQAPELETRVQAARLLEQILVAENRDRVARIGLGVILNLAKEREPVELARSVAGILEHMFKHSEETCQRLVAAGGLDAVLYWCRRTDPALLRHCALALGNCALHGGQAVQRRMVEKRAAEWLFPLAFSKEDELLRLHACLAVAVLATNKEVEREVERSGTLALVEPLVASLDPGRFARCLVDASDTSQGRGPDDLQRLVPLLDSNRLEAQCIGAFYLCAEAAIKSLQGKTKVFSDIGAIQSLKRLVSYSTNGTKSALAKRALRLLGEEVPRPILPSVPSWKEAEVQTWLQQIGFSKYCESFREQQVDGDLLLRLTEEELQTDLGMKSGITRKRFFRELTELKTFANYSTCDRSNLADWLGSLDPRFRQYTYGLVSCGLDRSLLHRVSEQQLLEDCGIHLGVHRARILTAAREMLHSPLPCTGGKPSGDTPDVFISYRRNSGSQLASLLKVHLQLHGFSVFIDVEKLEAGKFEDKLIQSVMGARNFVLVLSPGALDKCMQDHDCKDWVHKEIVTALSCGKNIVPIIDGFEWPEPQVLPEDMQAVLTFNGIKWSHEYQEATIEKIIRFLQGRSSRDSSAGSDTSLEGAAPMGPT
# Mitogen-activated protein kinase 7 (Homo sapiens), sequence (Q13164 whole entry, looked up, the tested form may be a part): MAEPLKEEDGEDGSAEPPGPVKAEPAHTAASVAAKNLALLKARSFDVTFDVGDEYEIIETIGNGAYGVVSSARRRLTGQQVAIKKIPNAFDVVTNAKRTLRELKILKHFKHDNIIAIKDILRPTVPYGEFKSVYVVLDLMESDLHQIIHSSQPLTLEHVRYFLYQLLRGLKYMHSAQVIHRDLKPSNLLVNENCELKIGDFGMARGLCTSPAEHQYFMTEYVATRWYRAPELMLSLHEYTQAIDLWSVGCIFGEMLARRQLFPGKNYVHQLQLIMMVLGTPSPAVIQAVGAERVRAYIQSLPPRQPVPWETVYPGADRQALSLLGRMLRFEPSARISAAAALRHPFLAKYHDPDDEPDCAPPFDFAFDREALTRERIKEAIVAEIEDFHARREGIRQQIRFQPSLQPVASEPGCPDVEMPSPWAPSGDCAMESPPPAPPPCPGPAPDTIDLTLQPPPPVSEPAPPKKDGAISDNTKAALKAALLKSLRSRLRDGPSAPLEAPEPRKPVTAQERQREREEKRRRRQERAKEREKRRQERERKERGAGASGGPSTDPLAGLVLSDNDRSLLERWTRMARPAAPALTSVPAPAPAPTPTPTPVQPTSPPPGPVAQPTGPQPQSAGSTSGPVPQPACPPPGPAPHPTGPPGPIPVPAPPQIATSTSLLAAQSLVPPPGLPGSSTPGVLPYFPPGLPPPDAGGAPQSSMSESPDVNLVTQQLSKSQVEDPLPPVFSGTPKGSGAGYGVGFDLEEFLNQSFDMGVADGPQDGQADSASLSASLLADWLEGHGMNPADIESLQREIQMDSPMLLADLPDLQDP
smiles,measurement,setting,value
COc1ccc2cc([C@@H](C)C(=O)O)ccc2c1,survival,[1],10.1 (inactive)
same,parasite load remaining,[2],124% (inactive) and 104% (inactive)
same,viability,[2],101% and 92.4%
same,fluorescence ratio,[3],0.94 (inactive)
same,inhibition,[4],0.66% (inactive)
same,inhibition,[5],8.27% (inactive)
same,fluorescence ratio,[6],0.94 (inactive)
same,fold change,[7]; [23],0.747 (inactive)
same,fold change,[7]; [24],1.43
same,cell count,[7]; [25],6320
same,cell count,[7]; [26],8450
same,z-score,[8]; [27],-0.0303 (inactive)
same,z-score,[8]; [28],-0.487
Nc1ncn(C2O[C@H](CO)[C@@H](O)[C@H]2O)c(=O)n1 (stereo partly drawn),parasite load remaining,[2],151% (inactive)
same,viability,[2],108%
same,fold change,[7]; [23],0.664 (active)
same,fold change,[7]; [24],1.38
same,cell count,[7]; [25],2060
same,cell count,[7]; [26],3100
same,z-score,[8]; [27],-0.101 (inactive)
same,z-score,[8]; [28],0.0147
CCSc1ccc2c(c1)N(CCCN1CCN(C)CC1)c1ccccc1S2,survival,[1],1.5 (inactive)
same,parasite load remaining,[2],77.3% (inactive)
same,viability,[2],70.9%
same,fold change,[7]; [23],0.933 (inactive)
same,fold change,[7]; [24],0.655
same,cell count,[7]; [25],7330
same,cell count,[7]; [26],7860
same,z-score,[8]; [27],-1.53 (inactive)
same,z-score,[8]; [28],0.455
CO[C@@]1(NC(=O)[C@H](C(=O)O)c2ccc(O)cc2)C(=O)N2C(C(=O)O)=C(CSc3nnnn3C)CO[C@@H]21,parasite load remaining,[2],81.8% (inactive)
same,viability,[2],98.4%
same,fold change,[7]; [23],0.861 (inactive)
same,fold change,[7]; [24],1.17
same,cell count,[7]; [25],8980
same,cell count,[7]; [26],10400
same,z-score,[8]; [27],0.452 (inactive)
same,z-score,[8]; [28],-0.352
CN(C)CCC(CSc1ccccc1)Nc1ccc(S(=O)(=O)NC(=O)c2ccc(N3CCN(Cc4ccccc4-c4ccc(Cl)cc4)CC3)cc2)cc1[N+](=O)[O-] (stereo not drawn),liver cell % of control,[9],65.5% and 90.4% and 88.4%
same,parasite % of control,[9],27.6% (inactive) and 29.4% (inactive) and 37% (inactive)
same,fold change,[7]; [23],0.995 (inactive)
same,fold change,[7]; [24],0.778
same,cell count,[7]; [25],5830
same,cell count,[7]; [26],5860
same,z-score,[8]; [27],-0.297 (inactive)
same,z-score,[8]; [28],-2.14
COC(C(=O)N1Cc2[nH]nc(NC(=O)c3ccc(N4CCN(C)CC4)cc3)c2C1)c1ccccc1 (stereo not drawn),liver cell % of control,[9],82.1% and 96.2% and 98.6%
same,parasite % of control,[9],40.2% (inactive) and 56.3% (inactive) and 75.4% (inactive)
same,fold change,[7]; [23],1.01 (inactive)
same,fold change,[7]; [24],0.994
same,cell count,[7]; [25],1850
same,cell count,[7]; [26],1820
same,z-score,[8]; [27],1.1 (inactive)
same,z-score,[8]; [28],-2.53
CC(Cc1ccc(O)c(O)c1)C(C)Cc1ccc(O)c(O)c1 (stereo not drawn),inhibition,[10],-3.14%
same,score,[11],0.83
same,rescue above control,[12],-2.86
same,cytochrome c release ratio,[13],3.11
same,inhibition of aggregation,[14],-17%
same,normalised LDH release,[15],0.415
same,glutamate uptake change,[16],67.2%
same,aggregation suppression score,[17],0.665
same,fold change,[7]; [23],1.04 (inactive)
same,fold change,[7]; [24],1.01
same,cell count,[7]; [25],5990
same,cell count,[7]; [26],5750
CCc1c(C(=O)NCCc2ccc(N3CCCCC3)cc2)[nH]c2ccc(Cl)cc12,inhibition,[18],0% (inactive)
same,fluorescence ratio (interference),[19],1 (inactive)
same,fold change,[7]; [23],0.939 (inactive)
same,fold change,[7]; [24],0.558
same,cell count,[7]; [25],7490
same,cell count,[7]; [26],7980
same,z-score,[8]; [27],0.376 (inactive)
same,z-score,[8]; [28],-0.206
CON=C1C[C@]2(C[C@@H]3C[C@@H](C/C=C(\C)C[C@@H](C)/C=C/C=C4\CO[C@@H]5[C@H](O)C(C)=C[C@@H](C(=O)O3)[C@]45O)O2)O[C@H](/C(C)=C/C(C)C)[C@H]1C,fold change,[7]; [23],1 (inactive)
same,fold change,[7]; [24],0.955
same,cell count,[7]; [25],3250
same,cell count,[7]; [26],3250
same,remaining NAD,[20],10 nM (inactive)
CC1(C)S[C@@H]2[C@H](NC(=O)[C@@H](N)c3ccc(O)cc3)C(=O)N2[C@H]1C(=O)O,inhibition,[10],1.98%
same,score,[11],1.39
same,rescue above control,[12],1.27
same,cytochrome c release ratio,[13],1.03
same,inhibition of aggregation,[14],54.5%
same,glutamate uptake change,[16],1.23%
same,inclusion score,[21],2
same,aggregation suppression score,[17],1.15
same,parasite load remaining,[2],98.1% (inactive) and 66.2% (inactive)
same,viability,[2],75% and 90.3%
same,fold change,[7]; [23],0.918 (inactive)
same,fold change,[7]; [24],1.48
same,cell count,[7]; [25],11000
same,cell count,[7]; [26],12000
CC1(C)S[C@@H]2[C@H](NC(=O)[C@H](NC(=O)N3CCNC3=O)c3ccccc3)C(=O)N2C1C(=O)O (stereo partly drawn),inhibition,[10],10.9%
same,score,[11],1.31
same,rescue above control,[12],-2.48
same,cytochrome c release ratio,[13],1.14
same,inhibition of aggregation,[14],54.5%
same,glutamate uptake change,[16],7.74%
same,inclusion score,[21],2
same,aggregation suppression score,[17],1.29
same,survival,[1],4.75 (inactive)
same,parasite load remaining,[2],188% (inactive) and 42.9% (inactive)
same,viability,[2],87.9% and 114%
same,fold change,[7]; [23],0.882 (inactive)
same,fold change,[7]; [24],3.93
same,cell count,[7]; [25],12000
same,cell count,[7]; [26],13600
Cc1cc(Nc2nc(NC(C)c3ccc(F)cc3)c(C#N)cc2F)n[nH]1 (stereo not drawn),liver cell % of control,[9],55.1% and 77.3% and 95.6%
same,parasite % of control,[9],1.2% (inactive) and 12.7% (inactive) and 40% (inactive)
same,fold change,[7]; [23],1.16 (inactive)
same,fold change,[7]; [24],0.511
same,cell count,[7]; [25],1300
same,cell count,[7]; [26],1120
same,z-score,[8]; [27],2.18 (active)
same,z-score,[8]; [28],-3.18
Cc1ccccc1-n1c(Cn2nc(-c3cccc(O)c3)c3c(N)ncnc32)nc2cccc(C)c2c1=O,liver cell % of control,[9],93.6% and 86.4% and 105%
same,parasite % of control,[9],34.6% (inactive) and 44.4% (inactive) and 71.3% (inactive)
same,fold change,[7]; [23],0.979 (inactive)
same,fold change,[7]; [24],0.801
same,cell count,[7]; [25],7710
same,cell count,[7]; [26],7880
same,z-score,[8]; [27],-0.245 (inactive)
same,z-score,[8]; [28],-0.436
C[C@H](Cn1cnc2c(N)ncnc21)OCP(=O)(O)O,fold change,[7]; [23],0.942 (inactive)
same,fold change,[7]; [24],0.901
same,cell count,[7]; [25],9100
same,cell count,[7]; [26],9660
same,remaining NAD,[20],10 nM (inactive)
Cn1nnnc1SCC1=C(C(=O)O)N2C(=O)[C@@H](NC(=O)[C@H](O)c3ccccc3)[C@H]2SC1,survival,[1],7.33 (inactive)
same,parasite load remaining,[2],73.2% (inactive)
same,viability,[2],97.6%
same,fold change,[7]; [23],0.871 (inactive)
same,fold change,[7]; [24],1.18
same,cell count,[7]; [25],9300
same,cell count,[7]; [26],10700
same,remaining NAD,[20],10 nM (inactive)
same,luciferase signal,[22],36 AU (inactive)
